The whole screen tested about 87,000 compounds, of which about 540 (0.62%) were called active. This is one part of a sample in which actives are shown more often than they occur. The rule behind the calls is not given here. Results with a measured potency or affinity are listed apart.
test: inhibitors of MT1-MMP promoter transcription, cell-based, luciferase reporter, luminescence (AID 618); conditions: MT1-MMP promoter luciferase reporter cells;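 note: actives suppress MT1-MMP promoter-driven transcription so potencies describe inhibitors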

Row | Structure (SMILES) | outcome
1 | CC1=CC(C)(C)N(C(=O)c2ccccc2)c2ccc(C)cc21 | inactive
2 | CC(C)C(NS(=O)(=O)c1ccc(Br)s1)C(=O)O (configuration not stated) | inactive
3 | Nc1ccc(-c2nc3ccc(-c4nc5ccccc5o4)cc3[nH]2)cc1 | inactive
4 | COc1ccc(C2CC(=O)n3c(nc4ccccc43)S2)cc1OC (configuration not stated) | inactive
5 | O=C(Nc1ncc(Cc2ccccc2)s1)C1COc2ccccc2O1 (configuration not stated) | inactive
6 | CCCOc1ccccc1C1CC(=O)Nc2cc3c(cc21)OCCO3 (configuration not stated) | inactive
7 | CCOc1ccc(-c2cc(CCCC(=O)Nc3cccc(OC)c3)no2)cc1 | inactive
8 | COc1ccccc1-c1cc(C(F)(F)F)nc(S(=O)(=O)CCCC(=O)O)n1 | inactive
9 | COc1ccc2c(c1OC)C(=O)N(c1ccc3c(c1)CCC3)C2=O | inactive
10 | O=S(=O)(NCc1ccc(Cl)cc1)c1cnc[nH]1 | inactive
11 | CNc1nnc(-c2cccc(N(C)C)c2)s1 | inactive
12 | Cn1cccc1Cc1nnc(SCC(=O)N2CCc3ccccc32)n1-c1ccc(F)cc1 | inactive
13 | O=C(Nc1cccnc1)c1noc2c1CCCCC2 | inactive
14 | O=S(=O)(c1ccc(N2CCC(c3ccc(Cl)cc3)=N2)cc1)N(CCO)CCO | inactive
15 | CCN1C(=C2C(=O)c3ccccc3C2=O)C=Cc2ccccc21 | inactive
16 | Cc1ccc(C)c(OCCCCn2ccnc2)c1 | inactive
17 | O=C(NCCc1nc2ccccc2[nH]1)c1ccc(F)cc1 | inactive
18 | Cc1ccc(C)c(Cn2nnc3c(=O)[nH]c(C4CCN(C(=O)c5cccs5)CC4)nc32)c1 | inactive
19 | O=C(c1ccc2nc(N3CCCCC3)sc2c1)N1CCN(Cc2ccc3c(c2)OCO3)CC1 | inactive
20 | CCc1ccc(NC(=O)c2noc3c2CCCCC3)cc1 | inactive
21 | CCN1C(=O)/C(=C2\C=Cc3ccccc3N2CC)OC1=S | inactive
22 | CC[C@]1(O)CC2CN(CCc3c([nH]c4ccccc34)[C@@](C(=O)OC)(c3cc4c(cc3OC)N(C=O)[C@H]3[C@@](O)(C(=O)OC)[C@H](OC(C)=O)[C@]5(CC)C=CCN6CC[C@]43[C@@H]65)C2)C1 (some centres not stated) | active
23 | COc1ccc2c(c1)Sc1ccccc1N2CCN(C)C | active
24 | O=C(CCCOc1ccc(Cl)cc1)N1CCCCCC1 | inactive

Row | Structure (SMILES) | outcome
25 | Nc1nc(-c2ccc(Cl)cc2)cn1N | inactive
26 | Clc1ccc(NC2=NCCCCC2)cc1 | inactive
27 | COc1ccc(NC(=O)C2C(=O)N(C)C3(C)CC2c2ccccc2O3)cc1 (configuration not stated) | inactive
28 | CCOC(=O)c1cc(C)sc1NC(=O)CCC(=O)O | inactive
29 | Cc1ccn(Cc2n[nH]c(=S)n2Cc2ccccc2)n1 | inactive
30 | Fc1ccc2[nH]c3c(N4CCN(c5ccccc5)CC4)ncnc3c2c1 | inactive
31 | CN(C)c1nc(N)nc(-c2cccnc2)n1 | inactive
32 | Cc1ccccc1OCC(=O)Nn1c(COc2ccccc2)nc2ccccc2c1=O | inactive
33 | C(=N\n1cnnc1)/c1ccc(OCc2cccc3ccccc23)cc1 | inactive
34 | c1ccc(-c2nnc(-c3ccccn3)nc2NC2CCCCC2)cc1 | active
35 | O=C(Nc1ccc2c(c1)OCO2)N1CCN(S(=O)(=O)c2ccc(Cl)cc2)CC1 | inactive
36 | CC1(C)CC(=O)C2=C(C1)Nc1ncnn1C2c1ccccn1 (configuration not stated) | inactive
37 | CCOC(=O)CNC(=O)c1cc(-c2ccc3c(c2)OCCO3)oc1C | inactive
38 | Cc1oc2ccc(O)cc2c1C(=O)OC(C)C | inactive
39 | COc1ccccc1C(=O)Nc1ccc2c(c1)OCCO2 | inactive
40 | O=C(C1CCCN(Cc2ccccc2)C1)N1CCc2ccccc2C1 (configuration not stated) | inactive
41 | Cc1cc(C(=O)CSc2nc3ccccc3[nH]2)c(C)n1C | inactive
42 | CCCNc1cc(C)oc(=O)c1C(=O)CCC | inactive
43 | Cc1ccc(-c2nnn(CCC(=O)NC(C)(C)C)n2)cc1 | inactive
44 | COC(=O)c1sc(NC(=O)c2ccoc2C)nc1C | inactive
45 | O=C(O)c1cccc(-c2nnn(Cc3ccccc3Cl)n2)c1 | inactive
46 | COC(=O)N1[C@H](C)C=C[C@]1(Cc1ccccc1)C(=O)OC | inactive
47 | Cc1cc(N)n(-c2nc(-c3cccnc3)nc3ccccc23)n1 | inactive
48 | CCN1/C(=C/c2ccc3ccccc3[n+]2CC)C=Cc2ccccc21 | active

Row | Structure (SMILES) | outcome
49 | CCC(C)(C)n1nnnc1CN1CCC(c2nc3ccc(C)cc3[nH]2)CC1 | inactive
50 | Cc1ccc(C(=O)Nc2ccccc2OC(F)F)cc1 | inactive
51 | COc1ccc(/C=N\n2nnc3ccccc32)cc1 | active
52 | c1ccc2oc(SCc3cn4ccccc4n3)nc2c1 | inactive
53 | O=C(COc1c(F)c(F)c(C(F)(F)F)c(F)c1F)Nc1ccc(N2CCOCC2)c(Cl)c1 | inactive
54 | Nc1sc2c(c1C(=O)NC1CCS(=O)(=O)C1)CCCC2 (configuration not stated) | inactive
55 | COc1ccc(Nc2cc(C)nc(-n3nc(C)cc3C)n2)cc1 | active
56 | CCSC1=C(C#N)C(c2ccccc2C)CC(=O)N1 (configuration not stated) | inactive
57 | O=C(Cc1ccccc1)Nc1ccc(NC(=O)c2ccco2)nc1 | inactive
58 | C=CCOC(=O)C1=C(C)NC(=O)NC1c1cn(-c2ccccc2)nc1-c1cccs1 (configuration not stated) | inactive
59 | O=C(CN1CCN(c2ccccc2)CC1)Nc1ccccc1C(F)(F)F | inactive
60 | Cc1ccc2nc(/C(C#N)=C\c3ccc(N4CCOCC4)o3)[nH]c2c1 | inactive
61 | COC(=O)c1ccc2c(c1)C(C)(C)C(/C=C/c1ccc(OC)c(OC)c1OC)=[N+]2C | active
62 | O=C(COc1ccc(Cl)cc1)NCc1nnc(SCC(=O)NCc2ccc3c(c2)OCO3)o1 | inactive
63 | COc1ccc(-c2nnc(-c3ccc(N)cc3)o2)cc1 | inactive
64 | O=C(NCC(c1cccs1)N1CCOCC1)c1ccc(Cl)s1 (configuration not stated) | active
65 | COc1ccc(S(=O)(=O)Nc2nnc(C(C)(C)C)s2)cc1 | inactive
66 | NS(=O)(=O)c1ccc(NS(=O)(=O)c2cccs2)cc1 | inactive
67 | N#CC1=C(N)Oc2cc3ccccc3cc2C1c1cccnc1 (configuration not stated) | inactive
68 | O=C(O)c1ccc(COc2cccc(CO)c2)cc1 | inactive
69 | CC(C)(C)c1ccc(C(O)CCCN2CCC(C(O)(c3ccccc3)c3ccccc3)CC2)cc1 (configuration not stated) | active
70 | CC(=O)CSc1nc2ccccc2s1 | inactive
71 | CC(=O)n1nc(-c2ccccc2)nc1NCc1ccc(F)cc1 | inactive
72 | O=C(COc1ccc(Cl)cc1Cl)Nc1ccccn1 | active

Row | Structure (SMILES) | outcome
73 | CCOC(=O)c1cccc(NC(=O)c2cccnc2)c1 | inactive
74 | COc1cccc(C(=O)Nc2ccc(C(=O)O)cc2)c1 | inactive
75 | COCCn1c(C)cc(C(=O)CSc2nnc(C)s2)c1C | active
76 | CCc1ccc(OCCNC(=O)c2ccc(S(=O)(=O)N(C)C)cc2)cc1 | inactive
77 | CCN1CCN(C(=O)c2cc3c(=O)oc4ccc(C)cc4c3s2)CC1 | inactive
78 | CN1/C(=C/C2CC(=O)N(c3cccc4ccccc34)C2=O)C(C)(C)c2ccccc21 (configuration not stated) | inactive
79 | O=C1C(C=Nc2ccccc2O)=C(O)c2ccccc21 | inactive
80 | Cc1ccc(C(C)C)c(OCCN)c1 | inactive
81 | Oc1ccc(Nc2nc3ccccc3nc2Nc2ccc(O)cc2)cc1 | inactive
82 | COC(=O)c1nn(-c2ccc3c(c2)OCO3)cc1O | inactive
83 | COc1ccccc1C(=O)Nc1ccc2c(c1)nc(CN1CCN(C(C)=O)CC1)n2C | inactive
84 | Cc1[nH]c2ccc(C(=O)O)cc2c1C | inactive
85 | Cc1nc(-c2ccccc2)cs1 | inactive
86 | Cc1cccc(NC(=O)CSc2nnc(-c3ccccc3C)o2)c1 | inactive
87 | Cc1ccc(NC(=O)c2ccc(N3C(=O)C4CC=C(Cl)CC4C3=O)cc2)cc1 (configuration not stated) | inactive
88 | CC(=O)N(C(C)=O)C1=C(C#N)C2(CCCCC2)Cc2ccccc21 | inactive
89 | CC(=O)N(/N=C1\Sc2ccccc2C1=O)c1cccc(C)c1 | inactive
90 | O=C(Cc1n[nH]c(=O)c2ccccc12)OCC(=O)c1ccc2c(c1)OCCO2 | active
91 | N#CC1=C(N)Oc2c(ccc3cccnc23)C1c1cccnc1 (configuration not stated) | inactive
92 | CCCCN1CC(C(=O)NCc2ccc(C)cc2)CC1=O (configuration not stated) | inactive
93 | CC(C)(O)c1cc(=O)sc2nc3ccccc3n12 | inactive
94 | O=C(Nc1cc(C(F)(F)F)ccc1N1CCCCC1)c1ccco1 | inactive
95 | COC(=O)CSc1nc(-c2ccc(F)cc2)cc(C(F)(F)F)n1 | inactive
96 | C=CCNc1nc(N(c2ccccc2)c2ccccc2)nc(-n2ccnc2)n1 | inactive

Row | Structure (SMILES) | outcome
97 | O=C1CC(c2ccccc2)n2nc(NC(=O)c3cccs3)nc2N1 (configuration not stated) | inactive
98 | COC(=O)C(C(=O)Nc1ncccn1)C1CCCCCC1 (configuration not stated) | inactive
99 | O=C(O)CCC(=O)c1c[nH]c2ccccc12 | inactive
100 | CC(=O)c1c(C(C)=O)c(C)n(-c2nc(-c3ccc(Br)cc3)c(C)s2)c1C | inactive
101 | COc1ccc2nc(NC(=O)C3COc4ccccc4O3)sc2c1 (configuration not stated) | inactive
102 | Cc1nn2c(CN(C(=O)c3ccco3)c3ccccc3)nnc2c2ccccc12 | inactive
103 | COC(=O)CSc1nnc2n1C(C)(C)Cc1ccccc1-2 | inactive
104 | COc1cccc(-c2nc3ccc(O)cc3c(=O)o2)c1 | inactive
105 | O=C(Nc1ccc(-c2nc3cc(Cl)ccc3o2)cc1)C1CCCO1 (configuration not stated) | inactive
106 | COc1ccccc1C(=O)N1CCN(c2cccc(Cl)c2)CC1 | inactive
107 | COc1ccc(C2=Nn3c(nnc3-c3ccccc3)SC2)cc1OC | inactive
108 | O=C(COc1ccc(Cl)cc1Cl)Nc1ccc(Cl)cn1 | inactive
109 | CCc1ccc2c(c1)C(C)=CC(C)(C)N2 | inactive
110 | CCOc1nc(NCCc2ccc(OC)c(OC)c2)nc(N2CCN(c3ccc(OC)cc3)CC2)n1 | inactive
111 | Cc1cccn2cc(-c3ccccc3)nc12 | inactive
112 | c1ccc(-c2noc(-c3ccc4ccccc4c3)n2)nc1 | active
113 | CC(C)CCOC(=O)C1C(c2ccccc2)C(C(=O)O)C1c1ccccc1 (configuration not stated) | inactive
114 | O=C1CC(=C2c3ccccc3-c3ccccc32)C(=O)N1CCN1CCN(c2ccccc2)CC1 | inactive
115 | O=C1c2ccccc2C(=O)C1c1ccncc1 | inactive
116 | CCOC(=O)/C(=C\c1cccnc1)C(=O)c1cc(C(C)=O)c(Nc2ccccc2)s1 | active
117 | CCOC(=O)C1CCN(C(=O)CN(c2cccc(C(F)(F)F)c2)S(C)(=O)=O)CC1 | inactive

Reference: PubChem BioAssay AID618 (Sanford-Burnham Center for Chemical Genomics, 2007)
